From PubChem BioAssay AID1347416 (National Center for Advancing Translational Sciences (NCATS), 2020)
Hit rate of the full screen: of about 4,100 compounds, about 1,600 (39%) were called active. Another 25% or so got no clear call; they are omitted. Calls come from the whole dose curve; as a rule, active = well fitted inhibition curve with a large enough effect; inconclusive = small, poorly fitted or top-dose-only effect; inactive = no such curve, though single readings can be large or run the other way. Some of the results follow.

Assay: qHTS Validation assay for Inhibitors of Plasmodium falciparum Dd2 growth in vitro; note: nearly all actives have a fitted effect of over 70% in size
Conditions: P. falciparum Dd2 in RBCs, SYBR Green growth, 72 h; series mostly up to 28.7 µM
How it was run: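 P. falciparum Dd2-infected red blood cells (2.5% hematocrit, 0.3% parasitemia) grown 72 h at 37 °C under 5% O2 with compounds in a titration, 29 uM to 0.5 nM final. Growth read as SYBR Green-1 fluorescence after ~16 h lysis; artesunate 300 nM as positive control.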
Potency is the fitted concentration of half-maximal effect.

Potency, active:
Cn1nc(C(F)(F)F)c(-c2ccc(F)cc2)c1NC(=O)Nc1ccc(F)cc1 1.88 µM, COc1ccc(-c2cc(C(F)(F)F)nc(SCCC(=O)Nc3cc(C)ccc3O)n2)cc1 1.88 µM, COc1cc(C(=O)NC2CCCc3c2[nH]c2c(Cl)cccc32)cc(OC)c1OC (stereo not drawn) 2.11 µM, COc1ccc(-n2nc(C)c([C@@H]3C=C[C@@H](NCc4ccc(N(C)C)cc4)C3)c2C)cc1 4.33 µM, N#Cc1c2c(c(NCc3ccco3)n3c1nc1ccccc13)CCC2 2.37 µM, CSc1cccc(Nc2nc3c(S(=O)(=O)c4ccccc4)nnn3c3ccc(Cl)cc23)c1 1.88 µM, COc1cc(Br)c(C(C)NC(=O)c2cccc(Br)c2)cc1OC (stereo not drawn) 2.11 µM, Cc1ccc(NC(=O)c2cnc(-c3ccccc3)nc2-c2ccncc2)c(Br)c1 9.44 µM, CC(=O)C1=C(c2ccccc2)N(C(C)=O)n2c(nnc2C2CCCCC2)S1 4.22 µM, Cc1cn(-c2cc(C(=O)Nc3ccc(C)c(NC(=O)C(=O)c4c[nH]c5ccccc45)c3)cc(C(F)(F)F)c2)cn1 2.11 µM, COCCCNc1nc2cc(OC)c(OC)cc2c2nc(-c3ccccc3)nn12 0.237 µM, CC1(c2ccccc2)N(Cc2ccc(O)cc2)C(=O)OC12CCN(Cc1c[nH]c3ccccc13)CC2 (stereo not drawn) 5.31 µM, COC(=O)[C@@H]1Cc2c([nH]c3ccccc23)[C@H]2C[C@H](N3CCCCC3)C[C@@H](c3ccccc3F)N21 5.96 µM, CCN1CCN(Cc2ccc(NC(=O)c3cc(NC(=O)c4cnn(-c5ccccc5)c4N)cc(OC)c3)cc2C(F)(F)F)CC1 2.11 µM, Cc1ccccc1C1C(C#N)=C2N=C(N)c3c(sc4c3CCCCC4)N2C2=C1C(=O)CCC2 (stereo not drawn) 2.66 µM, Cc1occc1C(=O)N1CCN(C(c2ccccc2)c2ccccc2)CC1 10.6 µM, O=C(/C=C/c1ccco1)NC(=S)Nc1ccccc1N1CCCC1 2.66 µM, CCCCC(O)(c1ccc(CC)cc1)C(CN1CCOCC1)c1ccccc1 (stereo not drawn) 4.73 µM, COc1ccc(CNC[C@H]2O[C@H](Cc3cc(-c4ccc(OC)cc4)on3)CC[C@@H]2O)cc1 10.6 µM, O=C(c1nnc(COc2ccc(OC(F)(F)F)cc2)n1-c1ccccc1)N1CCC[C@@H]1C(c1ccccc1)c1ccccc1 8.41 µM, CCOC(=O)c1ccc(Nc2nnc(C(C)(C)C)c(=O)[nH]2)cc1 13.3 µM, Nc1nc(-c2ccccn2)nc(N)c1Cc1ccc(Cl)cc1Cl 7.5 µM, COc1cc(C#Cc2c(-c3cncn3C)n(C)c3ccc(-c4ccc5[nH]ccc5c4)cc23)cc(OC)c1 2.37 µM, CC12CC3CC(C)(C1)CC(Nc1nc(N4CCOCC4)nc4ccccc14)(C3)C2 9.44 µM, CC(C)(C)c1ccc(C(=O)N2CCN(C(=O)c3nnn4c3COC(c3ccccc3)C4)CC2)cc1 (stereo not drawn) 10.6 µM, Cc1ccc(Oc2c(C)nc(-c3ccccc3)[nH]c2=O)cc1 5.31 µM, CCN1CCN(c2cc(C)c3cc(NC(=O)c4cccc(Cl)c4)ccc3n2)CC1 4.73 µM, CC1=C(C(=O)Nc2ccc(C)cc2C)C(c2cc(Br)ccc2F)n2ncc(C(=O)Nc3ccc(C)cc3)c2N1 (stereo not drawn) 1.5 µM, N#Cc1ccc(NC(=O)Nc2ccc(Cl)cc2)cc1 5.31 µM, O=C1NC2(CCN(Cc3ccc(C(F)(F)F)cc3)CC2)COc2ccccc21 8.41 µM, C=CCOC(=O)Nc1nc2c(s1)C[C@@H]1[C@](C)(CO)[C@H](O)CC[C@@]1(C)[C@@H]2CC(=O)NC1CCCCC1 3.76 µM, COc1ccc(-c2nnc(C[C@@H]3C[C@@H](C(C)C)[C@H](CNCc4cccnc4)C=C3C)o2)cc1 6.68 µM, COc1ccc(-c2noc(-c3cccn3CC(=O)Nc3ccccc3C)n2)cc1F 5.31 µM, CCCCCCSc1ccc([C@@H]2[C@H]3C(=O)N(CC)C(=O)[C@H]3[C@]3(C(=O)OC)CCCCN23)cc1OC 15 µM, CCOC(=O)c1ccc(Nc2nc3nonc3nc2Nc2cccc(C)c2C)cc1 8.41 µM, N#C/C(=C\c1ccc(Sc2ccc(Cl)cc2)o1)c1nc2ccccc2[nH]1 2.99 µM, COc1ccc(CCNC(=O)c2cc(C(=O)c3cc(Cl)ccc3O)cn(CCc3ccc(OC)cc3)c2=O)cc1 3.76 µM, COc1ccc(NC(=O)O[C@@H]2CC[C@]3(C)C(CC[C@@H](O)[C@H]3CC(=O)NCc3ccccc3OC)[C@]2(C)CO)cc1 (stereo partly drawn) 6.68 µM, O=C(Nc1ccc(Nc2ccncc2)cc1)c1ccc(Nc2ccnc3ccc([N+](=O)[O-])cc23)cc1[N+](=O)[O-] 1.33 µM, CCOC(=O)C1CCN(Cc2cc(Cl)c3ccccc3c2O)CC1 1.88 µM, C=CCNC(=S)N1CCN(c2ccc([N+](=O)[O-])cc2)CC1 4.22 µM, O=c1[nH]c(N2CCOCC2)nc2c1CCN(Cc1cc(Cl)ccc1F)CC2 2.37 µM

Potency, inactive:
N[C@@H]1CN(c2ncccn2)C[C@H]1CO, O=C1CCN(S(=O)(=O)c2ccccc2)CCCC(C(=O)NCCc2cccnc2)CCN1 (stereo not drawn), Cc1ccc(OC2(C(=O)NC(C)c3nn[nH]n3)CCNCC2)cc1 (stereo not drawn), O=C1NCc2ccccc2CC12CCCN(Cc1ccccc1)C2 (stereo not drawn), COc1ccc(OC)c(-n2nnc(-c3nc(-c4cc(OC)c(OC)c(OC)c4)no3)c2C)c1, O=C1Nc2ccc(-c3cccc(C(F)(F)F)c3)cc2C(=O)N2CCN(C(=O)c3ccccc3)C[C@H]12, O=C1CC2CCCC(C1)N2C(=O)c1ccc(C(F)(F)F)cc1, Oc1ccc(Br)cc1Cn1nnc2ccccc21, O=C(NCC12CCC=C1N(CC1CC1)C(=O)CC2)Nc1cccc(F)c1 (stereo not drawn), CCCNC(=O)N1CC[C@@H]2[C@H]1C(=O)N(c1cccc(F)c1)C(=O)N2Cc1cccs1, O=C(COc1ccc(Cl)cc1)NCCc1csc(-c2cccc(F)c2)n1, O=C(c1ccc(F)c(Cl)c1)N1CCC[C@H]1c1nc(-c2ccccc2)no1, CCOC(=O)c1c(C)c(-c2ccccc2)n(CC(=O)NC2CCCCCC2)c1C, Cc1noc([C@@H]2CN(C(=O)c3cccc(C(F)(F)F)c3)C[C@H]2C(N)=O)n1, CC(=O)Nc1ccc(CN2C(=O)OC3(CCN(C(=O)C4CCC4)CC3)C2(C)c2ccccc2)cc1 (stereo not drawn), CCc1noc(-c2nc(-c3ccc(OC)c(OC)c3)no2)n1, C[C@H](C(=O)N1CCCC1)C1CC[C@@]2(C)Cc3sc(NC(=O)C4CC4)nc3[C@@H](C)[C@@H]2[C@H]1O (stereo partly drawn), COc1cc(NC(=O)c2cc(-c3cccs3)on2)c(OC)cc1Cl, Cc1ccc(CN2CCc3nc(C(=O)Nc4cccnc4)oc3CC2)cc1, CCN(CC)C(=O)[C@@H]1CCCN1[C@H](Cc1ccccc1)C(=O)NC, Cc1cn2nc(C(=O)NCc3ccccn3)cc2c(=O)[nH]1, O=C(Cn1ccn2nc(-c3ccc(F)cc3)c(CO)c2c1=O)Nc1ccc(Cl)cc1F, COc1cccc(NC(=O)CSc2nc3cc(OC)c(OC)cc3c3nc(-c4ccccc4)nn23)c1, COc1ccc(C(=O)NCc2nnc3c(-c4nc(C(C)C)no4)cccn23)cc1F, Cc1nn(-c2ccccc2)nc1-c1nnc(-c2ccc(C(F)(F)F)cc2)o1, Brc1c(C[n+]2ccccc2)nc2ccccn12, Cc1ccccc1C(=O)NNc1ccc(-c2csnn2)cc1, COc1ccc(C(=O)N[C@@H]2CCC[C@@H]2C(=O)NCCCN(C)C)cn1, COc1ccc(C(=O)N2CCC(Cc3nc(-c4ccccc4)n[nH]3)CC2)cc1OC, COc1cc(OC)c(OC)cc1CN1CCc2nc(N(C)C)[nH]c(=O)c2CC1, Cc1noc([C@@H]2CN(C3CCSCC3)C[C@H]2CO)n1, COCC(=O)N1CCc2nc(-c3ccccc3)nc(-c3ccc(Cl)cc3)c2C1, CC1CCC2(CC1)NC(=O)N(CC(=O)Nc1ccc(Cl)cc1)C2=O (stereo not drawn), CCCS(=O)(=O)N1CC(=O)N(c2cccc(F)c2)C(C)(C(=O)NC2CCCCCC2)C1 (stereo not drawn), COc1ccc(-c2cc(N3CCCC(NC(=O)c4cccc(F)c4)C3)n[nH]2)cc1 (stereo not drawn), COCCNC(=O)[C@H]1C[C@H](Oc2ccccc2)CN1C(=O)c1ccccc1OC, O=C(CCCCn1c(=O)c2ccccc2n(CC(=O)Nc2ccccc2)c1=O)NCc1ccccc1Cl, CC(=O)Nc1cc[n+](C(C)C(=O)c2ccc(Br)cc2)cc1 (stereo not drawn), CCCOc1cccc(C(=O)Nc2ccc(-c3cc4ccccc4oc3=O)c(C)c2)c1, N#Cc1ccc(CN2CCc3n[nH]c(=O)n3CC2)cc1, COCc1nc2nc(-c3ccccc3)c(Nc3ccc(F)cc3)cc2n1C, Cc1ccc(C)c(C(=O)Nc2ccncc2)c1, COc1ccc(-c2cc3c(=O)n(CCNC(=O)c4ccc(N(C)C)cc4)ccn3n2)cc1, COc1cccc(S(=O)(=O)N2C[C@@H](Oc3ccccc3)C[C@@H]2C(=O)N2CCOCC2)c1, CCC(=O)N1CCN(c2nc3c(s2)CC(C(=O)NCc2ccc(C)o2)CC3)CC1 (stereo not drawn), CCNC(=O)N1CCCCCC1CN1CCc2ccccc2C1 (stereo not drawn), CCOc1ccc(-n2nc3cc(C)c(NC(=O)c4cc(OCC)c(OCC)c(OCC)c4)cc3n2)cc1, O=C(NC[C@H]1OC[C@@H](NCc2ccccc2F)[C@@H]1O)Nc1ccccc1, Cc1nc(-c2c3n(c(=O)n(Cc4ccc(OC(F)(F)F)cc4)c2=O)CCCC3)no1, CC(C)(C)C(=O)NC(=S)Nc1ccccc1N1CCCC1, CC1=C[C@@H](CNS(C)(=O)=O)[C@H](C(C)C)C[C@H]1Cc1nnc(-c2ccccc2F)o1
